Measurements as given in the supplement of paper PMC8387472.

Assays:
Conditions in all cases: mESC; 2uM; 72 h treatment, harvest day 5
Kenpaullone = compound: O=C1Cc2c([nH]c3ccc(Br)cc23)-c2ccccc2N1 [Kenpaullone]; experiment: fraction of microhomology deletions among edited reads; higher = more MH deletions
Genistein = compound: O=c1c(-c2ccc(O)cc2)coc2cc(O)cc(O)c12 [Genistein]; experiment: as above
[1] = compound: O=c1cc(N2CCOCC2)oc2c(-c3ccc4c(c3)OCCO4)csc12; experiment: as above
Mercaptopurine (6-MP) = compound: S=c1[nH]cnc2nc[nH]c12 [Mercaptopurine (6-MP)]; experiment: as above
[2] = compound: S=c1nc[nH]c2nc[nH]c12 [6-Mercaptopurine (6-MP) Monohydrate]; experiment: as above
[3] = compound: CC(=O)O/N=C1\C(=O)N(Cc2cc(Cl)ccc2Cl)c2ccc(Cl)cc21; experiment: fraction of 1-bp insertions among edited reads; higher = more 1-bp insertion outcomes
[4] = compound: CC(C)(C#N)c1ccc(N2C(=O)OCc3cnc4ccc(-c5cnc6ccccc6c5)cc4c32)cc1; experiment: as above
[5] = compound: CCCCOc1c(C(=O)c2c(F)cc(C)cc2F)c[nH]c2nncc1-2; experiment: as above
[6] = compound: CCN1CCN(CC(=O)Nc2ccc(-c3cccc4c(=O)cc(N5CCOCC5)oc34)c3sc4ccccc4c23)CC1; experiment: as above
[7] = compound: CCc1c2c(nc3ccc(OC(=O)N4CCC(N5CCCCC5)CC4)cc13)-c1cc3c(c(=O)n1C2)COC(=O)[C@]3(O)CC [Irinotecan HCl Trihydrate]; experiment: as above
[8] = compound: CCn1c(=O)c(-c2ccc(Cl)cc2Cl)cc2cnc(Nc3ccc(N4CCNCC4)c(F)c3)nc21; experiment: as above
[9] = compound: CNc1ccc([N+](=O)[O-])c(Nc2ccc3[nH]ncc3c2)n1; experiment: as above
Rifapentine = compound: CO[C@H]1/C=C/O[C@@]2(C)Oc3c(C)c(O)c4c(O)c(c(/C=N/N5CCN(C6CCCC6)CC5)c(O)c4c3C2=O)NC(=O)/C(C)=C\C=C\[C@H](C)[C@H](O)[C@@H](C)[C@@H](O)[C@@H](C)[C@H](OC(C)=O)[C@@H]1C [Rifapentine]; experiment: as above
[10] = compound: COc1ccccc1-c1cc(Nc2cccc(CS(N)(=O)=O)c2)ncn1; experiment: as above
[11] = compound: C[C@@H]1CN(CC(=O)Nc2ccc3c(c2)Cc2cccc(-c4cc(=O)cc(N5CCOCC5)o4)c2S3)C[C@H](C)O1; experiment: as above
[12] = compound: Cc1cc(C)nc(SCC(=O)Nc2ncc(Cc3cccc4ccccc34)s2)n1; experiment: as above
[13] = compound: Cc1ccc(C(=O)NCCCCCC(=O)Nc2ccccc2N)cc1; experiment: as above
[14] = compound: Cc1cccc(CC(=O)N2CCc3c2ccc(-c2cn(C)c4ncnc(N)c24)c3F)n1; experiment: as above
[15] = compound: NC(=O)c1ccc2nc(-c3ccc(Oc4ccc(Cl)cc4)cc3)[nH]c2c1 [Chk 2 inhibitor II (BML-277)]; experiment: as above
Tucidinostat (Chidamide) = compound: Nc1cc(F)ccc1NC(=O)c1ccc(CNC(=O)/C=C/c2cccnc2)cc1 [Tucidinostat (Chidamide)]; experiment: as above

Target	fraction of microhomology deletions among edited reads (Kenpaullone)	fraction of microhomology deletions among edited reads (Genistein)	fraction of microhomology deletions among edited reads [1]	fraction of microhomology deletions among edited reads (Mercaptopurine (6-MP))	fraction of microhomology deletions among edited reads [2]	fraction of 1-bp insertions among edited reads [3]	fraction of 1-bp insertions among edited reads [4]	fraction of 1-bp insertions among edited reads [5]	fraction of 1-bp insertions among edited reads [6]	fraction of 1-bp insertions among edited reads [7]	fraction of 1-bp insertions among edited reads [8]	fraction of 1-bp insertions among edited reads [9]	fraction of 1-bp insertions among edited reads (Rifapentine)	fraction of 1-bp insertions among edited reads [10]	fraction of 1-bp insertions among edited reads [11]	fraction of 1-bp insertions among edited reads [12]	fraction of 1-bp insertions among edited reads [13]	fraction of 1-bp insertions among edited reads [14]	fraction of 1-bp insertions among edited reads [15]	fraction of 1-bp insertions among edited reads (Tucidinostat (Chidamide))
30.0 (DMSO control at this site: 1-bp insertion 0.074, MH deletion 0.67, edited 0.142) GAGCTGGCATGAGTATTTGTGCCACATGGCTCCCACATGGCTCCACATGCAAGTTTGAAAC	0.628	0.697	0.745	0.6	0.57	0.0901	0.0675	0.059	0.036	0.0999	0.0975	0.0866	0.0945	0.115	0.178	0.0785	0.0713	0.111	0.0722	0.1
29.0 (DMSO control at this site: 1-bp insertion 0.084, MH deletion 0.745, edited 0.133) TTGATGAACTTCCTCTTCTTCTCATGTCTCCGGTCTCCGGTAGGCCACGTGCATGGCCACT	0.631	0.718	0.735	0.669	0.633	0.0853	0.0763	0.0825	0.0366	0.0846	0.0597	0.0921	0.0712	0.106	0.339	0.0918	0.0975	0.111	0.0639	0.122
46.0 TTAAGAGCAATGTTCACGCAACTTGAAATTATATCTGTGGTCTTCAAATTGTCTTTTGTCA	–	0.375	–	–	0.33	–	0.09	0.208	–	–	–	0.243	0.165	–	–	–	0.222	–	–	0.178
35.0 (DMSO control at this site: 1-bp insertion 0.01, MH deletion 0.72, edited 0.098) CCACTTTTAGAGAGGGTGAAAATCATCAGTTATCATCAGGGCAACAAATTGCTTTCTCCTA	0.683	0.77	0.809	0.684	0.657	0.0261	0.0309	0.00887	0.0214	0.0184	0.0264	0.00485	0.0103	0.0267	0.125	0.0279	0.0384	0.0134	0.0163	0.0535
1.0 (DMSO control at this site: 1-bp insertion 0.521, MH deletion 0.323, edited 0.141) GTGTCACAGTGCACGAGTGACGGGATAATGTGCTGACAGGTAATTGATAGGCTTCCAACTT	0.197	0.286	0.276	0.227	0.218	0.514	0.557	0.595	0.243	0.586	0.545	0.665	0.573	0.628	0.8	0.594	0.577	0.588	0.594	0.605
20.0 (DMSO control at this site: 1-bp insertion 0.349, MH deletion 0.138, edited 0.084) TACAGGTGTAGACTGGTTACGTGGCTGCGGAATTGACTGGTTACGTGGCTGCGGAATTTTG	0.181	0.197	0.176	0.2	0.243	0.29	0.248	0.373	0.0738	0.285	0.317	0.438	0.293	0.345	0.47	0.3	0.315	0.355	0.233	0.348
5.0 (DMSO control at this site: 1-bp insertion 0.214, MH deletion 0.567, edited 0.105) CGCTGACCCGAGACCTACGCGAACCGAAATCGGCGACCGGTGCGCAAGCAGGGCTGGCGTC	0.523	0.604	0.61	0.507	0.498	0.204	0.198	0.226	0.0634	0.239	0.179	0.261	0.208	0.267	0.477	0.232	0.217	0.252	0.208	0.257
15.0 GCGCCTCCAATGACCCAGTGGGATCCTACTCCATAATGGGATCCTGGGGATTCCTCGCTCC	–	0.299	–	–	0.339	0.254	0.168	–	–	–	–	–	0.167	–	–	0.185	0.19	–	–	0.158
41.0 (DMSO control at this site: 1-bp insertion 0.022, MH deletion 0.754, edited 0.115) AAAGAGACAGCAGGTATGAATCCATCTTCCTGACCCTTGGGACCAGCCGGGGCAGTGAAGC	0.672	0.753	0.762	0.701	0.674	0.0367	0.0302	0.0252	0.0166	0.0367	0.0239	0.0181	0.018	0.0187	0.0495	0.0288	0.0318	0.0382	0.0265	0.0195
31.0 (DMSO control at this site: 1-bp insertion 0.315, MH deletion 0.329, edited 0.026) ACCTCCACAGGCTGGGTGGCCCGGAGGCTGGGCGGCCCGGAGGCTGGGCTGGGCGAGTATC	0.518	0.477	0.404	0.459	0.408	0.215	0.14	0.2	0.106	0.105	0.115	0.185	0.232	0.192	–	0.196	0.214	–	–	0.0994
4.0 (DMSO control at this site: 1-bp insertion 0.146, MH deletion 0.523, edited 0.125) ACGCCTTAGTGCACGAGTGACGGGATAATGTGGTCTCAGGTAATTGATAGGCTTCCAACTT	0.475	0.553	0.586	0.478	0.463	0.121	0.127	0.152	0.0339	0.116	0.102	0.165	0.101	0.15	0.416	0.132	0.145	0.167	0.102	0.171
19.0 (DMSO control at this site: 1-bp insertion 0.121, MH deletion 0.101, edited 0.057) TCTGCAGGGGTCGGAACCCGGGGGCTAGGGCTATCCCGGGGGCTAGGGCTATTAGCGAACC	0.221	0.186	0.125	0.238	0.163	0.111	0.0907	0.0994	0.0438	0.0969	0.131	0.0931	0.103	0.0834	0.27	0.0666	0.123	0.087	0.0625	0.116
18.0 (DMSO control at this site: 1-bp insertion 0.114, MH deletion 0.789, edited 0.094) GCGCAAGTGCATAAGTTTTTCTTAAGGCGTGCCTTTAAGGCGTGCCTTTGTCGGTCCTGGA	0.759	0.797	0.833	0.734	0.733	0.0913	0.0901	0.103	0.0252	0.109	0.0919	0.103	0.103	0.109	0.18	0.105	0.113	0.128	0.0891	0.0964
44.0 (DMSO control at this site: 1-bp insertion 0.181, MH deletion 0.512, edited 0.123) ACACATACCTTCTTCGAGGCAGCCAGCATGATGAGACAGGTCTCCCACAAACACATCGTGT	0.473	0.525	0.537	0.499	0.523	0.159	0.185	0.221	0.0636	0.21	0.198	0.251	0.174	0.233	0.418	0.192	0.2	0.282	0.166	0.238
32.0 (DMSO control at this site: 1-bp insertion 0.03, MH deletion 0.85, edited 0.898) AGAAGTCCAGGATCAGGGGGACTGGGGTCGGGAGGGTGGGGCAGGAAGGAAGCCAGAATCA	0.904	0.88	0.92	0.903	0.897	0.00904	0.0156	0.0115	0.00897	0.00964	0.0112	0.0188	0.0121	0.012	0.0185	0.018	0.0164	0.0245	0.0134	0.0163
34.0 (DMSO control at this site: 1-bp insertion 0.184, MH deletion 0.385, edited 0.103) ATTATAGGACCCTGAGGGAGCAGAGATGTGGGAATGGGGGCCGAGCCAATTGTGATGTAAG	0.473	0.534	0.476	0.424	–	0.157	0.154	0.172	0.0647	0.184	0.153	0.199	0.159	0.169	0.361	0.165	0.208	0.197	0.148	0.184
33.0 (DMSO control at this site: 1-bp insertion 0.008, MH deletion 0.771, edited 0.112) CATTAAGAGCAGCTGCCGGCCCCCAAGTGGACAGAGCTGGCCCTGCTGATTCAACAGTGCA	0.726	0.732	0.737	0.699	0.692	0.0218	0.021	0.0356	0.018	0.0322	0.0229	0.0311	0.0305	0.0177	0.036	0.0245	0.0214	0.0211	0.0295	0.0189
39.0 (DMSO control at this site: 1-bp insertion 0.328, MH deletion 0.371, edited 0.204) CTGCACAGTCACTTAGGATAGGAGAAGATGATGTATAGGGTTTAGTGGGAGATGTTGCAAG	0.264	0.404	0.406	0.356	0.371	0.334	0.385	0.418	0.163	0.423	0.383	0.466	0.39	0.442	0.804	0.396	0.384	0.463	0.404	0.487
